# Experimental data reported in the supplement of paper PMC3334620.
# In all, about 33,000 sequences were measured (“E-score (-0.5 to 0.5)”: median about -0.054, highest 2% from about 0.39 on). The entries come from a sample that favours the highest values as a whole.
# Target: Ylr278c (UniProt Q05854)
# Experiment: PBM E-score (8-mer binding enrichment) (E-score (-0.5 to 0.5)); higher = stronger / more preferred TF binding
# Details: protein concentration: 200 nM; construct: GST-DNA-binding domain
# Procedure: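 Universal 'all 10-mer' protein binding microarrays (Agilent AMADID 015681) probed with GST-tagged S. cerevisiae TFs (full-length or DBD) made by in vitro transcription/translation (PURExpress), about 100-200 nM. Bound TF was detected with fluorescent anti-GST. Each ungapped 8-mer (which stands for itself and its reverse complement) is scored by the PBM enrichment score (E-score), a modified Wilcoxon-Mann-Whitney statistic from -0.5 to +0.5, computed with the Universal PBM Analysis Suite. Scale: above 0.35 generally sequence-specific binding.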
# Sequence of UniProt Q05854 (Q05854 whole entry): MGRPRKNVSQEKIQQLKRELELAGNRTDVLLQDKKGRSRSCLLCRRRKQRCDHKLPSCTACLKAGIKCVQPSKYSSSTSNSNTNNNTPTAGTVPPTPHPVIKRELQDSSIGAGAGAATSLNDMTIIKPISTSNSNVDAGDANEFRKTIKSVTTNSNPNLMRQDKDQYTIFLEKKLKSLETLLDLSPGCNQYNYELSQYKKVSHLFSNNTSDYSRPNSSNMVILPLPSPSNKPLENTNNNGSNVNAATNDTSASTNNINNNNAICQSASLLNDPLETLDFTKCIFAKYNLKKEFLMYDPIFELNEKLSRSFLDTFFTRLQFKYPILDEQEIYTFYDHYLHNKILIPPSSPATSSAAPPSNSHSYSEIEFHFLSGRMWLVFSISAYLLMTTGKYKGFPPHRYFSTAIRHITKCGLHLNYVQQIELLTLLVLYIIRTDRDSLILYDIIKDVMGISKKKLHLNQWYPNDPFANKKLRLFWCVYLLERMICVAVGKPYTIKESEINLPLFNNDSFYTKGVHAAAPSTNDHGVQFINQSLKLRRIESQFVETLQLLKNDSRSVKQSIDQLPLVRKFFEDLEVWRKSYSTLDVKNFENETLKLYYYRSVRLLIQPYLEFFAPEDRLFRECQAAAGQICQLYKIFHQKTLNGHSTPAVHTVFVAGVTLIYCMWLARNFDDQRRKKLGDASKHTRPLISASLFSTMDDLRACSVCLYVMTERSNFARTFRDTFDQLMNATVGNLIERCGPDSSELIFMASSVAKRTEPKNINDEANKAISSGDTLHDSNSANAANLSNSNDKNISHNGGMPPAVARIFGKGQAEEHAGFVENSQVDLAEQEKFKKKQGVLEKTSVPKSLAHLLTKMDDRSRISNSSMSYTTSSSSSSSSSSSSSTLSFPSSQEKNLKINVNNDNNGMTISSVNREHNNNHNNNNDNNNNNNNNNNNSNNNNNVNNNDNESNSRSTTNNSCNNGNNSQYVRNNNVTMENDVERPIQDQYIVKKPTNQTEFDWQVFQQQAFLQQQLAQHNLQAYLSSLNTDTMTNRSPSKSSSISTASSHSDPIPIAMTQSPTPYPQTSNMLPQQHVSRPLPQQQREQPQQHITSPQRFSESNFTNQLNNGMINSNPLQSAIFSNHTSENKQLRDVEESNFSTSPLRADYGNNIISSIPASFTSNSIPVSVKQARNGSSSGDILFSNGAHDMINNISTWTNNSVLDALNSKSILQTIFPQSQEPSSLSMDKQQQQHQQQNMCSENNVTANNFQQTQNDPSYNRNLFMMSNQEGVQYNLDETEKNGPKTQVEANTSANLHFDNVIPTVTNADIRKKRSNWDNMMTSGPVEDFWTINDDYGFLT
row,Sequence,PBM E-score
1,TAATCGGA,0.417
2,CGCCGTAC,0.163
3,ATTGTCCG,0.452
4,GTGTCGTA,-0.209
5,ACCTAACC,0.0688
6,AGTCTTGA,-0.247
7,CGTGCGGA,0.279
8,TCGGAGAA,0.465
9,GTCCGGGA,0.38
10,AGTGGTGG,-0.158
11,CTTCCGTA,0.215
12,CGCTCCGC,0.317
13,GCTAGATA,-0.085
14,ATCCCCCC,-0.298
15,GGCTCCAA,-0.0143
16,AGGGCCCA,0.00775
17,CGATTCCA,0.056
18,CACGCGGA,0.379
19,AAAGCTAT,-0.0422
20,AAGGAAGC,-0.162
21,TTACGGAA,0.283
22,CCCTTTCG,0.116
23,ACGGAGTA,0.452
24,TCAGGAGA,-0.0923
25,CAGAGTCC,0.0837

row,Sequence,PBM E-score
1,CCGGAGGC,0.433
2,GGGATGAC,0.0341
3,CCGCCGCA,0.266
4,AGCTTACG,-0.143
5,CGGAGTCC,0.464
6,GACAATGC,0.0317
7,AGTGTTAT,-0.0541
8,ATATGCAA,-0.0841
9,CCGAGACG,0.134
10,ATCCCGAG,0.308
11,GTCACCCA,-0.109
12,AAAGCCGG,0.391
13,AGTCCGAA,0.425
14,CTGAGGCC,0.115
15,CCGGAAAC,0.404
16,TCGCGGAA,0.342
17,TCCGCGGA,0.44
18,TCGGACAA,0.434
19,ATCCTCCA,-0.301
20,CGATCGTA,0.00037
21,TATTCCCA,0.138
22,CTTCGGCA,0.274
23,ACATCGAG,-0.288
24,GGCGCATA,0.0769
25,CCCGGGAA,0.348

row,Sequence,PBM E-score
1,ATCGGAAA,0.416
2,CAGTGGCA,-0.225
3,AGGTTGGG,-0.122
4,TCCAGAGA,-0.212
5,CTGGAAAA,-0.00229
6,ATCGGCGG,0.42
7,ATCCGGGG,0.414
8,AAACCCTC,-0.0128
9,AAGCAAAT,-0.19
10,AGCCGGTC,0.134
11,CACCGGCC,0.273
12,CGCCGCCC,0.284
13,GCCCATAC,-0.275
14,AGGACTCC,0.0662
15,AGTCCGGC,0.44
16,CCTCCGTC,0.351
17,CAAACTCA,-0.0703
18,GGCGGAAA,0.328
19,AGTCGGGA,0.142
20,ACCGGACG,0.369
21,AGGAAATC,0.178
22,GGGAGTTA,0.195
23,CATTCCGA,0.391
24,AACCTCCG,0.466
25,CCTGATAC,-0.0837

row,Sequence,PBM E-score
1,CGTCGTTC,0.137
2,CATCCCGA,0.262
3,GTAAGAAA,-0.0755
4,ACGATGGC,-0.144
5,ATTCGGAC,0.392
6,CCCCCCGA,0.083
7,GTGTCGGA,0.417
8,CACCGGAG,0.443
9,GGGAATTA,0.143
10,AGTCAGTA,0.00611
11,ATCCCGTC,0.231
12,ACTGAGAG,-0.25
13,CTGAGATC,-0.196
14,CATCCACG,-0.153
15,TATTCCGA,0.453
16,CCGGCCGG,0.461
17,CCGATTAA,0.333
18,CCAGTCCC,-0.0319
19,AACTATCC,0.0243
20,ACTGCCCT,-0.112
21,AAAGTCCT,0.226
22,ACGGATTA,0.205
23,CAATCGGC,0.129
24,ATCCGCCG,0.401
25,AGCCGGCC,0.324

row,Sequence,PBM E-score
1,AAACACCT,-0.135
2,CACTCGGA,0.329
3,AGCGGATA,0.287
4,AAACTCCA,0.176
5,GAACCGGA,0.426
6,AGACTTCG,-0.137
7,ATCCGACA,0.382
8,CCCTCCAA,-0.119
9,AATGTCCG,0.458
10,CATTCGGA,0.339
11,GAATCGCA,-0.0817
12,AGCCGCCG,0.313
13,CATCCATA,-0.123
14,CATCACGC,0.0744
15,CCGGACTA,0.458
16,AGGAGTGA,-0.0619
17,CTCCGCGA,0.403
18,GTCTCGGA,0.385
19,GAGCGCGC,0.182
20,GTCATGAC,0.0612
21,AGCCGGGA,0.272
22,GCCAGAGC,-0.222
23,GCGATATA,0.00114
24,ATATTTTC,0.0689
25,CTGCTTTA,0.0716

row,Sequence,PBM E-score
1,CCGTTGAC,0.0534
2,GGTATCGA,-0.0372
3,AAGCGGAG,0.355
4,CTCCGTTA,0.347
5,GGCTCCGA,0.393
6,AGGCTCCC,-0.0902
7,CCGGGAAG,0.334
8,GTTCCGTA,0.264
9,ACGCCGCC,0.279
10,AATGCGAG,0.00781
11,CCGGTCCC,0.355
12,TATCCGGA,0.469
13,CGTCCGCA,0.246
14,AATATCGG,0.395
15,AATTCGGA,0.449
16,CTTAGTCA,-0.184
17,CAGTCTCA,-0.126
18,ACCTCATG,-0.349
19,CACGCGAC,-0.0553
20,CGGGGATC,0.408
21,TGTCGGAA,0.384
22,AGGCTTAA,-0.00203
23,CACGGACA,0.317
24,CGCTTTTA,0.129
25,CTCCGAAA,0.477

row,Sequence,PBM E-score
1,CTCGACCA,-0.232
2,GAGGCTAA,0.0333
3,GAGAAGAC,0.0429
4,CAGTCGAA,-0.212
5,AGGAATCA,-0.0846
6,ATGTCGGC,0.0736
7,GCAACTCC,0.327
8,GGAGAATA,0.189
9,CGGACCCG,0.394
10,CCATCGGA,0.415
11,CCTTCGAG,-0.0791
12,ACCCGGGG,0.246
13,ATCCGTAC,0.112
14,TAGCCATA,-0.329
15,CGACTCAA,0.0186
16,AATAATAT,0.23
17,CACGGAAG,0.228
18,ATACGCTC,0.00427
19,AATCGGTG,0.126
20,ATGTCCGG,0.468
21,TCAAAGCA,-0.174
22,CGAACGGA,0.312
23,AAGCCCAG,-0.143
24,AAATAGCC,-0.00231
